From PubChem
UBC13 polyUb: UBC13 polyubiquitin chain formation inhibitors, primary screen, biochemical, TR-FRET, uHTS. Ubiquitin-conjugating enzyme E2 N (Homo sapiens), P61088. inhibition, % at 20 µM. 330,000 tested, 0.47% active; in the data active means inhibition above about 45%, passing the limit was not always enough
Target sequence (P61088 whole entry, looked up): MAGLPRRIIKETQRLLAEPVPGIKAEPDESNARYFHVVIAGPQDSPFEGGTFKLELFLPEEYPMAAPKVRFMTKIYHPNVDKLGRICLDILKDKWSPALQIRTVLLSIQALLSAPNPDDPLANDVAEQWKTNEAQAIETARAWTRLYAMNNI
PREPL inh: PREPL enzyme inhibitors, primary screen, biochemical, fluorescence polarization; inhibition, % at 5.96 µM; recombinant PREPL, fluorescence polarization activity-based probe; 320,000 tested, 0.68% active; Prolyl endopeptidase-like (Homo sapiens), Q4J6C6; in the data active means inhibition above about 43%
MEKK3 PB1 HTS: modulators of MEKK3-MEK5 PB1 binding, primary screen, biochemical, wildtype MEKK3, multiplex bead flow cytometry, Alexa488-MEK5 | Mitogen-activated protein kinase kinase kinase 3 (Homo sapiens), Q99759 | bead-based flow cytometry, Alexa488-MEK5 binding to MEKK3; actives lie on both sides; 0 = blocked by unlabeled MEK5, 100 = vehicle | binding response (% of control), % at 10 µM | 290,000 tested, 1.4% active | AID 1529, 2009;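 active means binding response more than 3 SD above or below the average of its plate-row segment, actives on both sides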;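 further: Alexa488 bead fluorescence after subtracting the streptavidin-only scavenger bead signal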
MEKK2 WT-MEK5: modulators of MEK5 binding to wildtype MEKK2, primary screen, biochemical, multiplex bead flow cytometry, Alexa488-MEK5; Mitogen-activated protein kinase kinase kinase 2 (Homo sapiens), Q9Y2U5; Alexa488-MEK5 binding to MEKK2 WT; actives lie on both sides; binding response (% of control), % at 10 µM; 290,000 tested, 1.1% active; in the data active means binding response below about 67% or above about 130%
ATG4B inhibitor: ATG4B protease inhibitors, primary screen, biochemical, fluorescence, uHTS. Cysteine protease ATG4B (Homo sapiens), Q9Y4P1. ATG4B cleavage of LC3-PLA2, NBD-HPC fluorescence, 1 h. inhibition, % at 8.33 µM. 340,000 tested, 0.51% active; in the data active means inhibition above about 40%
MEKK2 mut-MEK5: MEK5 binding signal on mutant MEKK2 PB1, primary screen, biochemical, multiplex bead flow cytometry, Alexa488-MEK5; AID 1530, 2009; Alexa488-MEK5 binding to MEKK2 mutant; percent response, % at 10 µM; 290,000 tested, 0.35% active; in the data active means percent response above about 24%, passing the limit was not always enough
ATG4B confirm: ATG4B protease inhibitors, retest, confirmation, biochemical, fluorescence, single concentration; shares compounds with ATG4B inhibitor; ATG4B protease fluorescent substrate cleavage assay; inhibition, % at 8.33 µM; 320 tested, 92% active; AID 504757, 2011; in the data active means inhibition above about 39%
PLA2 ctr: PLA2 enzyme inhibition, counter-screen for ATG4B inhibitor project, biochemical, single concentration, uHTS hits; shares compounds with ATG4B inhibitor; purified PLA2, NBD-C6-HPC fluorescence, 45 min; inhibition, % at 8.33 µM; 1,600 tested, 66% active; in the data active means inhibition above about 50%
Target sequence (P04054 whole entry, looked up): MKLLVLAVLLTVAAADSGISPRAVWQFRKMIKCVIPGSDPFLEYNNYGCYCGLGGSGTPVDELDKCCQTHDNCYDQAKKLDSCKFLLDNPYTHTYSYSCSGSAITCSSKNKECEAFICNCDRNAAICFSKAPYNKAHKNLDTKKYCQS
Numbers stand for hits; - = inactive; . = not tested or not shown. Compounds with a hit are over-represented: about 3.1% of the library has one in this group of screens.

SMILES | UBC13 polyUb | PREPL inh | MEKK3 PB1 HTS | MEKK2 WT-MEK5 | ATG4B inhibitor | MEKK2 mut-MEK5 | PLA2 ctr | others
COCCN(C)Cc1cn(-c2ccc(F)cc2F)nc1-c1ccccc1C | - | - | - | - | - | - | .
CCOC(=O)c1ccc(Cl)c(NC(=O)c2ccc(-c3ccccc3)cc2)c1 | - | - | - | - | - | - | .
Cc1nn(-c2ccccc2)c(N)c1N=Nc1ccc2ccccc2c1 | - | - | - | - | 78 | - | 91
Cc1ccccc1CSc1ccc(-c2ccc3c(c2)OCO3)nn1 | - | - | - | - | 44.6 | - | -
CC(C)C(=O)O/N=C(\N)c1ccc(Oc2ccc(Cl)cc2)c([N+](=O)[O-])c1 | - | - | - | - | - | - | .
O=C(NCc1cccc(Cl)c1)c1ccc(CS(=O)Cc2ccccc2Cl)o1 (stereo not given) | - | - | - | - | 69 | - | 69
COc1ccccc1C(=O)Oc1ccc(C(C)(C)C)cc1 | - | - | - | - | 42 | - | 50
CC(C)C1Cc2c(sc(NC(=S)NC(=O)c3ccccc3)c2C#N)CO1 (stereo not given) | - | - | - | - | - | - | .
CCOC(=O)c1ccc(/C=C2/C=C(c3ccccc3)N(c3ccc(Cl)c(C(=O)O)c3)C2=O)cc1 | - | - | - | - | 56 | - | - | ATG4B confirm=77
COc1ccc(-c2nc3ccccn3c2NC2CCCCC2)cc1SC1CCCCC1 | - | - | . | . | - | . | .
NC(=O)c1ccc(Oc2ccc3c(c2)CCC3)c([N+](=O)[O-])c1 | - | - | - | - | 80 | - | 85
Cc1ccc(-c2csc3nc(SCC(=O)Nc4ccc(Cl)c(C(=O)O)c4)[nH]c(=O)c23)cc1 | - | - | - | - | 78 | - | 78
Cc1ccc(C)c(CNC(=O)Nc2ccccc2)c1 | - | - | - | - | 48.9 | - | 50.5
NC(=O)CCn1c2ccccc2c2ccccc21 | - | - | - | - | - | - | .
CCN1C(C(=O)c2ccccc2)=C(Nc2ccccc2C)c2ccccc2S1(=O)=O | - | - | - | - | 50.8 | - | 55.1
CC(C)CCn1c2ccccc2c2cc(CC(N)=O)ccc21 | - | - | - | - | 68 | - | 77
CCn1cc(C(=O)OCC(=O)Nc2ccccc2OC(F)F)c(=O)c2ccc(C)nc21 | - | - | . | . | - | . | .
Cc1ccc(NCc2nnc(SCC(=O)N3c4ccccc4Sc4ccccc43)o2)c(C)c1 | - | - | - | - | - | - | .
CCc1ccc(N(C(=O)c2ccoc2C)C(C(=O)NC2CCCC2)c2ccc(OC)cc2)cc1 (stereo not given) | - | - | - | - | - | - | .
CCOC(=O)N1CCC(N2Cc3cccc(C(=O)Nc4ccccc4OC)c3C2=O)CC1 | - | - | - | - | - | - | .
O=C1c2cccc(Cl)c2C(=O)c2c1cccc2N1CCCC1 | - | - | - | - | 48 | - | 63
COc1ccc(N=C2S/C(=C\c3ccc(OCC(=O)O)cc3)C(=O)N2CCc2c[nH]c3ccccc23)cc1 | - | . | - | - | - | - | .
Cc1cccc(NC(=S)Nc2ccc(Oc3ccccc3)cc2)n1 | - | - | - | - | 44.4 | - | - | ATG4B confirm=66.7
Cc1nn(Cc2c(F)c(F)c(F)c(F)c2F)c(C)c1NC(=O)c1cccc(COc2ccccc2Cl)c1 | - | - | - | - | 63 | - | 56
Cc1ccc(S(=O)(=O)Nc2ccccc2C(=O)Nc2nc(-c3ccc(F)cc3)cs2)cc1 | - | - | - | - | 47 | - | 60
SMILES | UBC13 polyUb | PREPL inh | MEKK3 PB1 HTS | MEKK2 WT-MEK5 | ATG4B inhibitor | MEKK2 mut-MEK5 | PLA2 ctr | others
CNC(=S)N/N=C/c1c2ccccc2c(Cl)c2ccccc12 | - | - | - | - | - | - | .
CCc1ccccc1-n1ncc(C(=O)Nc2ccccc2OC)c1C | - | - | - | - | - | - | .
Cn1c(=O)c2ccccc2n(Cc2cccc(F)c2)c1=O | - | - | - | - | - | - | .
COc1ccccc1OCC(O)Cn1c(=N)n(Cc2ccccc2)c2ccccc21 (stereo not given) | - | - | - | - | - | - | .
CCSc1nc(-c2ccccc2)c(C#N)c(=O)[nH]1 | - | - | - | - | - | - | .
O=C1Nc2ccc(F)cc2C12Nc1ccccc1-c1nnc(SCc3ccccc3Cl)nc1O2 (stereo not given) | - | - | - | - | 43 | - | 77
Cc1nc(COc2ccc(C(=O)NCc3ccccc3CN3CCCCC3)cc2)cs1 | - | - | . | . | - | . | .
CCc1nc(N2CCCCC2C)c2oc3ccccc3c2n1 (stereo not given) | - | - | - | - | 45 | - | 56
O=C(NCc1nc2ccccc2[nH]1)C1=C[C@@H](C2CCCCC2)C[C@@H](OCCCCO)O1 | - | - | - | - | - | - | .
O=C(Nc1ccc(N2CCCCCC2)cc1)c1ccccc1Cl | - | - | - | - | 51 | - | -
CCOc1ccc(CNCCc2ccc(S(N)(=O)=O)cc2)cc1 | - | - | - | - | - | - | .
Cc1cccc(C)c1OCc1cc(C(=O)N2CCN(c3ccccn3)CC2)no1 | - | - | - | - | 57 | - | 53
O=CN1CCN(C=O)C(O)C1O (stereo not given) | . | . | . | . | - | . | .
O=C(CSc1nncc(=O)[nH]1)NC1CCCCC1 | - | - | - | - | - | - | .
COC1=CC(=O)c2c(ccc3ncnc(N)c23)C1=O | . | . | . | . | 62 | . | - | ATG4B confirm=49
OCC1OC(n2cnc3ccccc32)CC1O (stereo not given) | - | - | - | - | - | - | .
COc1ccccc1N1CCN(S(=O)(=O)c2ccc3nc(-c4ccccc4)[nH]c3c2)CC1 | - | - | - | - | 58.8 | - | 57.5
Cc1ccc(N2C(=O)CN(Cc3cccs3)C2=S)cc1C | - | - | - | - | 58 | - | 78
Cc1c(Cl)cccc1Nc1ccccc1C(=O)O | - | - | - | - | 44 | - | - | ATG4B confirm=57
O=C(NCCc1ccccc1Cl)c1cc(COc2ccc(F)cc2F)on1 | - | - | - | - | 46 | - | 55
COc1ccc2c(c1OC)C(=O)OC2Nc1nc(-c2ccc(-c3ccccc3)cc2)cs1 (stereo not given) | - | - | - | - | 64 | - | - | ATG4B confirm=39
CC1CC(C)CN(C(=O)c2ccc(C#N)cc2)C1 (stereo not given) | - | - | - | - | - | - | .
